# Experimental data from the supplement of paper PMC8728848.
# The sample as a whole holds a higher share of the strongest signals than the screen did.
# B1: HPA (Helix pomatia), Q2F1K8 (protein)
# chain: MQAFYSGLLLLCVVAFAAAQRVQSGKIDCGNDAGWAKVPSDDPGRDNTRELAKNITFASPYCRPPVVLLSITQLDVEQSQNLRVIARLYSVSPTGFKASCYTWHNTKVYSMSISWISIENY
# Experiments:
# Assay in all cases: glycan array binding signal (z-score within array); higher = stronger binding
# Details in all cases: glycan notation: IUPAC condensed, linker removed
# [1] = molecular target: Gal(b1-4)GlcNAc(b1-3)[Gal(b1-4)GlcNAc(b1-6)]GalNAc
# Method in brief: (§1)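 Negative Z-scores can be read as non-binding. The Z-score is calculated within each array and then averaged across arrays of one protein sequence at different concentrations or buffers and across linkers. Arrays, 3228 in all, were curated from the Consortium for Functional Glycomics database and kept only where the protein sequence was available.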
# [2] = molecular target: Gal(b1-4)GlcNAc(b1-6)[Gal(b1-3)]GalNAc
# Method in brief: as §1
# Gal6S(b1-3)GlcNAc6S = molecular target: Gal6S(b1-3)GlcNAc6S
# Method in brief: as §1
# GalNAc(a1-3)Gal = molecular target: GalNAc(a1-3)Gal
# Method in brief: as §1
# GalNAc(a1-3)GalNAc = molecular target: GalNAc(a1-3)GalNAc
# Method in brief: as §1
# [3] = molecular target: GalNAc(a1-3)GalNAc(a1-3)Gal(a1-4)Gal(b1-4)GlcNAc
# Method in brief: as §1
# [4] = molecular target: GalNAc(a1-3)GalNAc(b1-3)Gal(a1-4)Gal(b1-4)Glc
# Method in brief: as §1
# GalNAc(b1-3)GalNAc = molecular target: GalNAc(b1-3)GalNAc
# Method in brief: as §1
# [5] = molecular target: GlcA3S(b1-3)Gal(b1-4)GlcNAc(b1-3)Gal(b1-4)Glc
# Method in brief: as §1
# [6] = molecular target: GlcNAc(b1-2)Man(a1-3)[GlcNAc(b1-4)][GlcNAc(b1-2)Man(a1-6)]Man(b1-4)GlcNAc(b1-4)[Fuc(a1-6)]GlcNAc
# Method in brief: as §1
# [7] = molecular target: GlcNAc(b1-4)GlcNAc(b1-4)GlcNAc(b1-4)GlcNAc(b1-4)GlcNAc
# Method in brief: as §1
# [8] = molecular target: GlcNAc(b1-6)Gal(b1-4)GlcNAc
# Method in brief: as §1
# GlcNAc3Prop(b1-4)GlcNAc = molecular target: GlcNAc3Prop(b1-4)GlcNAc
# Method in brief: as §1
# Kdn(a2-6)Gal(b1-4)GlcNAc = molecular target: Kdn(a2-6)Gal(b1-4)GlcNAc
# Method in brief: as §1
# [9] = molecular target: Man(a1-2)Man(a1-3)[Man(a1-2)Man(a1-6)]Man
# Method in brief: as §1
# [10] = molecular target: Neu5Ac(a2-3)Gal(b1-3)GalNAc6S
# Method in brief: as §1
# [11] = molecular target: Neu5Ac(a2-3)Gal(b1-3)GlcNAc(b1-2)Man(a1-3)[Neu5Ac(a2-3)Gal(b1-3)GlcNAc(b1-2)Man(a1-6)]Man(b1-4)GlcNAc(b1-4)GlcNAc
# Method in brief: as §1
# [12] = molecular target: Neu5Ac(a2-3)Gal(b1-3)GlcNAc6S
# Method in brief: as §1
# [13] = molecular target: Neu5Ac(a2-3)Gal(b1-3)[Fuc(a1-4)]GlcNAc(b1-3)Gal(b1-4)[Fuc(a1-3)]GlcNAc
# Method in brief: as §1
# [14] = molecular target: Neu5Ac(a2-3)Gal(b1-4)GlcNAc(b1-2)Man
# Method in brief: as §1
# [15] = molecular target: Neu5Ac(a2-3)Gal(b1-4)GlcNAc(b1-2)[Neu5Ac(a2-3)Gal(b1-4)GlcNAc(b1-6)]Man(a1-6)[Neu5Ac(a2-3)Gal(b1-4)GlcNAc(b1-2)Man(a1-3)][GlcNAc(b1-4)]Man(b1-4)GlcNAc(b1-4)GlcNAc
# Method in brief: as §1
# [16] = molecular target: Neu5Ac(a2-3)Gal(b1-4)[Fuc(a1-3)]GlcNAc(b1-3)Gal(b1-4)GlcNAc
# Method in brief: as §1
# [17] = molecular target: Neu5Ac(a2-3)Gal6S(b1-4)GlcNAc
# Method in brief: as §1
# [18] = molecular target: Neu5Ac(a2-3)[Neu5Ac(a2-6)]GalNAc
# Method in brief: as §1
# [19] = molecular target: Neu5Ac(a2-6)Gal(b1-4)GlcNAc(b1-3)Gal(b1-4)GlcNAc(b1-2)Man(a1-3)[Neu5Ac(a2-6)Gal(b1-4)GlcNAc(b1-3)Gal(b1-4)GlcNAc(b1-2)Man(a1-6)]GalNAc
# Method in brief: as §1
# [20] = molecular target: Neu5Ac(a2-6)GalNAc(b1-4)GlcNAc6S
# Method in brief: as §1
# [21] = molecular target: Neu5Ac(a2-6)GlcNAc(b1-4)GlcNAc
# Method in brief: as §1
# [22] = molecular target: Neu5Ac(a2-8)Neu5Ac(a2-3)Gal(b1-4)GlcNAc
# Method in brief: as §1
binder,measurement,setting,value
B1,glycan array binding signal (z-score),[1],-0.304
same,glycan array binding signal (z-score),[2],-0.255
same,glycan array binding signal (z-score),Gal6S(b1-3)GlcNAc6S,-0.301
same,glycan array binding signal (z-score),GalNAc(a1-3)Gal,2.85
same,glycan array binding signal (z-score),GalNAc(a1-3)GalNAc,3.28
same,glycan array binding signal (z-score),[3],3.71
same,glycan array binding signal (z-score),[4],7.34
same,glycan array binding signal (z-score),GalNAc(b1-3)GalNAc,0.839
same,glycan array binding signal (z-score),[5],-0.351
same,glycan array binding signal (z-score),[6],-0.214
same,glycan array binding signal (z-score),[7],-0.314
same,glycan array binding signal (z-score),[8],-0.35
same,glycan array binding signal (z-score),GlcNAc3Prop(b1-4)GlcNAc,-0.979
same,glycan array binding signal (z-score),Kdn(a2-6)Gal(b1-4)GlcNAc,-0.242
same,glycan array binding signal (z-score),[9],-0.231
same,glycan array binding signal (z-score),[10],-0.272
same,glycan array binding signal (z-score),[11],-0.195
same,glycan array binding signal (z-score),[12],-0.281
same,glycan array binding signal (z-score),[13],-0.105
same,glycan array binding signal (z-score),[14],-0.116
same,glycan array binding signal (z-score),[15],-0.361
same,glycan array binding signal (z-score),[16],0.04
same,glycan array binding signal (z-score),[17],-0.242
same,glycan array binding signal (z-score),[18],-0.294
same,glycan array binding signal (z-score),[19],0.201
same,glycan array binding signal (z-score),[20],-0.275
same,glycan array binding signal (z-score),[21],-0.359
same,glycan array binding signal (z-score),[22],-0.323
